RAD52 anneal inh = RAD52 DNA annealing inhibitors, primary screen, biochemical, FRET, single point, set 2; inhibition, % at 18.7 µM; AID 651710, 2012; 0.46% of 360,000 active; recombinant RAD52 DNA annealing, FRET fluorescence; DNA repair protein RAD52 homolog (Homo sapiens), P43351;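 active means every replicate showing at least 50% inhibition; inconclusive means mean inhibition at least 50% but not in every replicate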
Target sequence (P43351 whole entry, looked up): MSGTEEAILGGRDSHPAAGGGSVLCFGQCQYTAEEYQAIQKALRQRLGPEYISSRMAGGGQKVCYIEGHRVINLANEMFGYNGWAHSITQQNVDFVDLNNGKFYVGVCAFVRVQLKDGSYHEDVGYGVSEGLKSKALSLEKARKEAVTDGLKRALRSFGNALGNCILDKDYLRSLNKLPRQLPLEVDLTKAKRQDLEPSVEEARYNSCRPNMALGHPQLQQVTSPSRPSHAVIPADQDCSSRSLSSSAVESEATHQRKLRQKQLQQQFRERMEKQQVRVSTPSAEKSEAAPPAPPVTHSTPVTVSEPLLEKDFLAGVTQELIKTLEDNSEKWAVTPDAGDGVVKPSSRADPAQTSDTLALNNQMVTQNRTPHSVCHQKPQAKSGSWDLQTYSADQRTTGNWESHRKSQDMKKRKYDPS
Casp6 inh = human caspase-6 inhibitors, primary screen, biochemical, VEID-R110 fluorescence, single point, set 2. purified caspase-6, Z-VEID-R110 cleavage fluorescence. inhibition, % at 12.5 µM. 0.53% of 350,000 active. AID 686996, 2013;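 active means mean inhibition across replicates at least about 35%, with every replicate also reaching that limit, limit read from the data; inconclusive means only one of the two criteria met; inactive means neither criterion met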
Target sequence (P55212 24-179 limits assumed): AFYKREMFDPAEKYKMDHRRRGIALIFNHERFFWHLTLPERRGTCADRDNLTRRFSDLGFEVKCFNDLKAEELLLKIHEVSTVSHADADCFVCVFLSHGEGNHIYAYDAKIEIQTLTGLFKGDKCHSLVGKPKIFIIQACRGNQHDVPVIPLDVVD
Target sequence (P55212 194-293 limits assumed): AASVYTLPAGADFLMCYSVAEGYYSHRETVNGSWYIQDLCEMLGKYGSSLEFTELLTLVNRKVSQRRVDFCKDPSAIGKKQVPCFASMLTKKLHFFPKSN
miR-122 sensor = miR-122 Renilla sensor signal increase in Huh7, primary screen, miR-122 inhibitor project, cell-based, single point, plate reader | Huh7 miR-122 Renilla luciferase sensor, 48 h; neutral wells = 0, positive control = 100 | activation (reporter increase), % at 12.5 µM | 0.3% of 340,000 active | AID 602342, 2012;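 active means mean replicate activation score at least 90 and every replicate individually at or above 90; inconclusive means only one of the two criteria met; inactive means neither criterion met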;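 further: higher luciferase means less miR-122 activity so hits act as miR-122 inhibitors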
NSD2 HMT inh = NSD2 histone methyltransferase inhibitors, primary screen, biochemical, AlphaScreen, single concentration, set 2; AID 743445, 2014; Histone-lysine N-methyltransferase NSD2 (Homo sapiens), O96028; NSD2 peptide methylation, 120 min; 0.54% of 310,000 active; inhibition, % at 12.5 µM; in the data active means inhibition above about 50%
AF4-AF9 inh = inhibitors of AF4 peptide binding to AF9, primary screen, biochemical, AlphaScreen, biotin-AF4 peptide, FLAG-AF9, single point | Protein AF-9 (Homo sapiens), P42568 | inhibition, % at 10 µM | 0.47% of 350,000 active | AID 651704, 2012;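 active means every replicate reaching a set inhibition limit, whatever the replicate mean, cut at about 25% in these data; inconclusive means mean inhibition reaches that limit but some replicates miss it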
Of the large screens only hits and unclear results are named; the others gave an inactive call; ! = not confirmed by another sample. Shown are actives, neighbours in structure and some others; about 1.5% of the full set was active somewhere.

Cc1cc(C)n(C)c(=O)c1C#N	none
COc1ccc(C=C(C#N)C(=O)c2ccccc2)cc1	none (no result: miR-122 sensor)
COc1ccc2oc(C(=O)N3CCc4ccccc43)c(C)c2c1	miR-122 sensor 137.0
CCN1[C@@H]2c3ccc(-c4cccc(OC)c4)c(=O)n3C[C@@H]2[C@@H](CO)[C@@H]1C(=O)N(C)C	none (no result: NSD2 HMT inh)
CCOc1cc(N2CCOCC2)c(OCC)cc1NC(=O)c1ccccc1C	none (no result: miR-122 sensor)
CCOC(=O)c1c(C)oc2c1cc(O)c1ccccc12	none (no result: RAD52 anneal inh, Casp6 inh, NSD2 HMT inh, AF4-AF9 inh)
COCCN(C(=O)c1cc(-c2ccco2)nc2ccccc12)c1c(N)n(Cc2ccccc2)c(=O)[nH]c1=O	Casp6 inh 60
CCC(=O)Nc1ccc(C2=NNC(=NCC3CCCO3)SC2)cc1 (configuration not stated)	none (no result: RAD52 anneal inh, Casp6 inh, miR-122 sensor, AF4-AF9 inh)
CC(C)C#Cc1ccc([C@@H]2[C@H]3CN(C(=O)C4CCCCC4)CC(=O)N3[C@H]2CO)cc1	none (no result: miR-122 sensor, NSD2 HMT inh)
COc1ccc(NCc2ccc(OC)c(Cn3ccnc3)c2)c(OC)c1	AF4-AF9 inh 34
O=[N+]([O-])c1ccccc1S(=O)(=O)Nc1nc2ccccc2s1	Casp6 inh 44
CC1=C(Nc2ccc(C(=O)O)cc2)C(=O)c2ccccc2C1=O	none (no result: Casp6 inh)
Cc1nc2ccc(NC(=O)CCC3CCCC3)cc2s1	Casp6 inh 81
CCOC(=O)CC1C(=O)NCCN1S(=O)(=O)c1ccccc1 (configuration not stated)	none (no result: miR-122 sensor)
Cc1ccc(NC(=O)CCCCCC2NC(=O)NC2C)cc1 (configuration not stated)	NSD2 HMT inh 135.5, AF4-AF9 inh 97.1
CN(C)CCC(=O)c1ccc(F)cc1	none
COc1ccc(OC)c(NC(=O)Nc2ccc(O)c3ccccc23)c1	Casp6 inh 53.7
CCN(Cc1ccncc1)C(=O)c1cccc(S(=O)(=O)N(C)c2ccccc2)c1	none (no result: RAD52 anneal inh, Casp6 inh, miR-122 sensor, AF4-AF9 inh)
Cc1ccc(S(=O)(=O)Nc2cccc3c2O[C@H](CN(C)Cc2ccc(C(=O)O)cc2)[C@H](C)CN([C@H](C)CO)C3=O)cc1	AF4-AF9 inh 27 (no result: NSD2 HMT inh)
COc1ccc(C(C)(C)C)cc1NS(=O)(=O)c1cccc2cccnc12	miR-122 sensor 117.1
C[C@H]1CN([C@@H](C)CO)C(=O)Cc2cc(NC(=O)CCCCCC(=O)Nc3ccccc3N)ccc2O[C@@H]1CN(C)S(=O)(=O)c1ccc(Cl)cc1	none (no result: RAD52 anneal inh, Casp6 inh, NSD2 HMT inh, AF4-AF9 inh)
CCOc1ccccc1/C=C(\C(=O)O)c1ccc(S(=O)(=O)N2CCCCC2)s1	Casp6 inh 35.8 (no result: miR-122 sensor)
C[C@H](CO)N1C[C@H](C)[C@@H](CN(C)Cc2ccc(Oc3ccccc3)cc2)Oc2ccc(NC(=O)CCCN(C)C)cc2CC1=O	RAD52 anneal inh 57, AF4-AF9 inh inconclusive (no result: NSD2 HMT inh)
CN(C)c1cccc(/C=C(\C#N)c2ccccc2)c1	AF4-AF9 inh 26 (no result: miR-122 sensor)
CCNC(=S)N1CCCCC1CO (configuration not stated)	Casp6 inh 47 (no result: miR-122 sensor)
COCCn1c(SCC(=O)Nc2cc(C)on2)nnc1-c1ccccc1	AF4-AF9 inh 34
CC(C)c1ccc(C(C)NC(=S)NC2CCCCC2)cc1 (configuration not stated)	none (no result: miR-122 sensor)
CCOC(=O)C(CCCCP(=O)(c1ccccc1)c1ccccc1)(NC(C)=O)C(=O)OCC	none (no result: AF4-AF9 inh)
CCN1/C(=C/c2ccc3cc(C)ccc3[n+]2CC)Sc2cc(C)c(C)cc21	NSD2 HMT inh 161
Cc1ccc(NS(=O)(=O)c2ccc(-n3cccn3)cc2)cc1C	none
Oc1ccc(/C=N/Nc2ccc(Cl)nn2)c(O)c1O	Casp6 inh 47.7 (no result: miR-122 sensor, NSD2 HMT inh)
CCc1ccc(-c2cc(C)no2)cc1S(=O)(=O)NCc1ccc(OC)c(OC)c1	none
O=C(C[C@H]1CC[C@@H](NS(=O)(=O)c2ccccc2)[C@H](CO)O1)NCc1ccncn1	none (no result: miR-122 sensor, NSD2 HMT inh)
O=C(Oc1ccccc1)c1cc(O)c(O)c(O)c1	NSD2 HMT inh 116.3 (no result: RAD52 anneal inh, Casp6 inh, AF4-AF9 inh)
COc1cc(NS(=O)(=O)c2ccc(-n3cccn3)cc2)cc(OC)c1	miR-122 sensor 95 (no result: RAD52 anneal inh, Casp6 inh, AF4-AF9 inh)
Cc1cc(C)c(NS(=O)(=O)c2cccc3cccnc23)c(C)c1	none
O=C1C(Oc2ccccc2)C(c2ccc3c(c2)OCO3)N1CCc1ccc(F)cc1 (configuration not stated)	miR-122 sensor 238
COC1=C(Nc2ccccc2)C(=O)c2ccccc2C1=O	NSD2 HMT inh 75 (no result: RAD52 anneal inh, Casp6 inh, miR-122 sensor, AF4-AF9 inh)
O=C(NC1CCC1)[C@H]1[C@H](CO)[C@H]2Cn3c(ccc(-c4ccccc4F)c3=O)[C@H]2N1Cc1ccccn1	none (no result: miR-122 sensor, NSD2 HMT inh)
CCOc1cc(N2CCOCC2)c(OCC)cc1NS(=O)(=O)c1ccc(Cl)s1	miR-122 sensor 113 (no result: RAD52 anneal inh, Casp6 inh, AF4-AF9 inh)
COc1ccc(OC)c(S(=O)(=O)Nc2ccc3oc4c(c3c2)C(=O)CCC4)c1	miR-122 sensor 165.3 (no result: RAD52 anneal inh, Casp6 inh, AF4-AF9 inh)
COc1ccc(C2COc3cc(O)ccc3C2)c(OC)c1O (configuration not stated)	none (no result: NSD2 HMT inh)
Cc1ccc(S(=O)(=O)Nc2cccc3c2O[C@H](CN(C)Cc2ccc(Cl)c(Cl)c2)[C@@H](C)CN([C@H](C)CO)C3=O)cc1	none (no result: NSD2 HMT inh)
CCCC(O)C#Cc1cnc2c(c1)C(=O)N([C@H](C)CO)C[C@H](C)[C@H](CN(C)Cc1cccc(C)c1)O2 (some centres not stated)	none (no result: NSD2 HMT inh)
COc1ccc(-c2nnn(CC(=O)N3CCN(c4ccc(F)cc4)CC3)n2)cc1	none
COc1ccc(S(=O)(=O)Nc2ccc3c(c2)C(=O)N([C@@H](C)CO)C[C@H](C)[C@H](CN(C)C(=O)Nc2ccccc2)OCCCC[C@H](C)O3)cc1	none (no result: RAD52 anneal inh, Casp6 inh, NSD2 HMT inh, AF4-AF9 inh)
CO[C@@H]1CN(C)C(=O)c2cc(NC(=O)NC(C)C)ccc2OC[C@@H](C)NC[C@@H]1C	none (no result: RAD52 anneal inh, Casp6 inh, NSD2 HMT inh, AF4-AF9 inh)
Cc1ccc2cc(-c3noc(C(C)(C)C)n3)c(=O)[nH]c2c1	miR-122 sensor 206.0 (no result: RAD52 anneal inh, Casp6 inh, AF4-AF9 inh)
CCCNC(=O)N1CC2(CN(C(=O)Nc3cccc(F)c3)C2)c2c(n(C)c3cc(OC)ccc23)[C@H]1CO	none (no result: miR-122 sensor, NSD2 HMT inh)

Assay outcomes from PubChem.
